This is a sample that favours compounds with a hit; in the whole collection about 12% have one here.
Shiga inhibitor: inhibitors of Shiga toxin in Vero cells; AID 2315; Vero cells, Shiga toxin protein synthesis inhibition reporter; inhibition, % at 38.7 µM; actives 9.2% (n = 290,000); in the data active = inhibition mostly above about 28%, no sharp cut-off; inactive = mostly below about 43%
NS1 function inh: influenza NS1 inhibition. actives 0.4% (n = 270,000). AID 2326. Potency, µM (highest dose often 46.1 µM); also: actives are rising curves; nearly all actives have a fitted effect of over 50% in size
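Compounds were scored for reversing the slow growth caused by influenza A NS1 in S. cerevisiae, measured by optical density at 600 nm. Assay medium contained 2% galactose at pH 6.0; NS1-free yeast of the same strain were the positive control.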
SARS PLP yeast: blocks SARS-CoV papain-like protease in a yeast assay. AID 485353. actives 0.19% (n = 330,000). S. cerevisiae expressing SARS-CoV PLpro, growth rescue. Potency, µM (doses to about 32.9 µM), actives largely listed as activators; also: nearly all actives have a fitted effect of over 55% in size
Cycloheximide cs: counter-screen for Shiga toxin inhibitors: cycloheximide protein synthesis inhibition; cell reporter, cycloheximide protein synthesis inhibition counterscreen; max response, %; actives 12% (n = 300,000); AID 2314; in the data active = max response mostly above about 13%, no sharp cut-off; inactive = mostly below about 14%; also: read at 38.3 µM for the half of the compounds with a filed dose
Each line names hits and unclear results; the compound was inactive in the other large screens. Unless noted, calls follow the shape of the full dose curve.

CCOC(=O)c1cc(-c2ccc(F)cc2)n(CC(=O)NCc2cccnc2)c1C	none (no result: NS1 function inh)
CCN(CC)C(=O)c1cc(-c2ccc(Br)cc2)on1	Shiga inhibitor 90, Cycloheximide cs 47
COc1ccc(C2CC(c3ccc4ccccc4c3)=NN2C(=O)CSc2ncccn2)cc1 (stereo unspecified)	Shiga inhibitor 43.1, NS1 function inh inconclusive, Cycloheximide cs 14.8
Cc1noc(C)c1-c1ccc2ncnc(NCc3ccc(C(F)(F)F)o3)c2c1	none (no result: NS1 function inh, SARS PLP yeast)
COc1cc(CN2CCNC(=O)C2CC(=O)N(Cc2nccn2C)C(C)C)cc(OC)c1 (stereo unspecified)	none
CC1(C)CC(=O)C(C=NCCN2CCOCC2)=C(O)C1	none
COc1ccc(NC(=S)N/N=C/c2ccc(F)cc2)cc1OC	Shiga inhibitor 46, Cycloheximide cs 30 (no result: NS1 function inh)
COc1ccccc1/C=N/OC(=O)c1ccc(C)cc1	Cycloheximide cs 11
Cc1ccc2nc(NCc3ccccc3)c(C=NCc3cccnc3)c(=O)n2c1	Shiga inhibitor 30, Cycloheximide cs 14
CC(C)CNC(=O)c1ccccc1NC(=O)c1ccc(CSc2ccccc2)cc1	none
CC12CCCCC1(O)[N+](=O)C1=C(CCCC1)N2[O-] (stereo unspecified)	Cycloheximide cs 15
CCN(CC(=O)Nc1sc2c(c1C#N)CCC(C)C2)CC(=O)NC1CCS(=O)(=O)C1 (stereo unspecified)	Shiga inhibitor 42.0, Cycloheximide cs 19.0 (no result: NS1 function inh)
CCN(CC)C(=O)CSc1nc(N)c2c3c(sc2n1)CC(C)CC3 (stereo unspecified)	Shiga inhibitor 57, Cycloheximide cs 21
Cc1ccc(-c2sc(C(=O)NN)c(C)c2C#N)cc1	none
CCC(=O)Nc1cccc(C(=O)OCC(=O)c2ccccc2Cl)c1	Shiga inhibitor 74, Cycloheximide cs 31
CCn1cc(C(=O)O)c(=O)c2cc(F)c(N3CCN(C(=S)NC(=O)c4ccccc4Br)CC3)cc21	none
Cc1ccc(/C(O)=C2/C(=O)C(=O)N(CCN3CCOCC3)C2c2cccs2)cc1 (stereo unspecified)	Cycloheximide cs 11
O=C(Nc1ncc2c(n1)-c1ccccc1CC2)c1cccs1	Cycloheximide cs 27.8 (no result: NS1 function inh)
COc1ccc(CNCCCC(=O)Nc2c(Cl)ccc(C)c2Cl)cc1OC	none
Cc1cccc(NC(=O)C(C)Sc2nc3nc(C)cc(C)n3n2)c1 (stereo unspecified)	none (no result: Shiga inhibitor, NS1 function inh, Cycloheximide cs)
CN1C(=O)c2c(sc3c2CCCC3)NC1c1ccccc1O (stereo unspecified)	Shiga inhibitor 49, Cycloheximide cs 19
CC(C)(C)c1nn(-c2ccccc2)c2[nH]c(=O)c(CNCc3ccco3)cc12	none
CC1CCCC(C)N1CCCNC(=O)c1ccc2nc(N3CCOCC3)sc2c1 (stereo unspecified)	none
Cc1ccc(N=Cc2cccc(O)c2O)c(C)c1	Shiga inhibitor 36.7
O=C(NCCCN1CCOCC1)c1ccc2nc(Cc3ccccc3F)oc2c1	Cycloheximide cs 21.7
CC(C)Oc1ccc(C2c3c(oc4ccccc4c3=O)C(=O)N2CCCN2CCOCC2)cc1 (stereo unspecified)	Shiga inhibitor 54, Cycloheximide cs 17
CCc1ccccc1N(CC(=O)NCc1ccccc1)C(=O)CCC(=O)Nc1ccccn1	none
CC1=CS/C(=C(/C#N)C(=O)N2CCCCC2)N1c1ccccc1	none
C/C(Cn1nnc([N+](=O)[O-])n1)=N\NC(=O)c1ccccc1	Shiga inhibitor 54, Cycloheximide cs 24
CC(=O)NN1C(=O)/C(=C/c2ccc(C(C)C)cc2)SC1=S	Cycloheximide cs 16
O=C(NN=C1CCC(=NNC(=O)c2ccccn2)CC1)c1ccccn1	Shiga inhibitor 51.2, Cycloheximide cs 54.6
Nc1c(-c2cccc(Cl)c2)cnc2c(-c3ccccc3)cnn12	Shiga inhibitor 64, Cycloheximide cs 45
COC(=O)c1ccc2nc(-c3ccc(S(C)(=O)=O)cc3)cn2c1	Cycloheximide cs 59 (no result: NS1 function inh)
CNC(=S)Nc1ccc(OCc2ccccc2)cc1	Shiga inhibitor 48, Cycloheximide cs 44
COc1cc(C(C)=O)ccc1OCc1cc(C(=O)N(C)CCC2CCCCO2)no1 (stereo unspecified)	Shiga inhibitor 100.6, Cycloheximide cs 52.9
COCCCNC(=O)c1ccc2nc(Cc3ccc(OC)cc3)oc2c1	Cycloheximide cs 32
Cc1cc(C)cc(NC(=O)[C@H](Cc2c[nH]c3ccccc23)NC(=O)[C@@H]2Cc3ccccc3CN2)c1	none
c1ccc2[nH]c(SCc3cn4ccccc4n3)nc2c1	Shiga inhibitor 54, Cycloheximide cs 20 (no result: NS1 function inh)
Cc1cc(NC(=O)COC(=O)CNS(=O)(=O)c2c(F)cc(F)cc2Br)no1	none (no result: Shiga inhibitor, NS1 function inh, Cycloheximide cs)
CCCCCCCCCCCCCC[C@@H](O)[C@@H](O)[C@@H](N)CO	none (no result: NS1 function inh, SARS PLP yeast)
CCC(=NCc1ccccc1)c1c(C(F)(F)F)[nH]n(-c2nc3ccccc3s2)c1=O	Cycloheximide cs 21
CC(C)(C)C(=O)Nc1nnc(CSCc2ccccc2F)s1	Shiga inhibitor 105, Cycloheximide cs 90
Cc1c(/C=N/O)sc2ccccc12	none
CCOc1ccc(C2=NNC(c3cccs3)=Nc3ccc(OC)cc32)cc1	Shiga inhibitor 84.8, NS1 function inh inconclusive, Cycloheximide cs 34.9
O=C(Nc1ccc(C(F)(F)F)cc1)OC1CN2CCC1CC2 (stereo unspecified)	Shiga inhibitor 55, Cycloheximide cs 32
